Bioassay records deposited in PubChem BioAssay by National Center for Advancing Translational Sciences (NCATS).
UDG counter – UDG inhibition counter-screen; Potency, µM (series often up to 115 µM), without a hit: top-dose activity change, negative = inhibition, actives largely listed as inhibitors; FRET deamination/UDG coupled assay, UDG read, 4 h; actives 0.14% (n = 91,000); note: nearly all actives have a fitted effect of over 65% in size
AID inh – inhibitors of human activation induced cytidine deaminase. AID deamination FRET fluorescence, UDG-coupled, 4 h. AID 1347428. actives 0.32% (n = 91,000). Q9GZX7. Potency, µM (doses to about 115 µM), actives largely listed as inhibitors; note: nearly all actives have a fitted effect of over 25% in size
Target sequence (Q9GZX7 whole entry, looked up): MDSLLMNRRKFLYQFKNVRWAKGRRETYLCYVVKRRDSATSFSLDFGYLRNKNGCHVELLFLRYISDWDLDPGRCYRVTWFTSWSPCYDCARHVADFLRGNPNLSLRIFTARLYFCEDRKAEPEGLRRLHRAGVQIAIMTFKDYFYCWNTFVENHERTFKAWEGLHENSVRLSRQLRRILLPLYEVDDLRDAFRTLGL
Numbers without * were called inactive; i = inactive; ? = inconclusive; [ ] = another dose, or the depositor's remark. In the library only some 0.4% were active in any assay of this set; here they are far more common. Calls come from the whole dose curve; as a rule, active = well fitted curve in the direction sought with a large enough effect; inconclusive = small, poorly fitted or top-dose-only effect, or another doubt; inactive = no such curve, though single readings can be large; an effect the other way counts as inactive or inconclusive. % is set by controls: 0 for no effect and ±100 for the full control effect; potency is the fitted concentration of half-maximal effect.

SMILES	UDG counter	AID inh
CCCCN(C)c1ccc(-c2n[nH]c(=O)c3ccccc23)cc1[N+](=O)[O-]	89µM*	i
Cc1cccc(NC(=O)c2c(NC(=O)C(F)(F)F)sc3c2CCCCC3)c1	-9%	79µM*
OCC1O[C@H]([S-])[C@H](O)[C@@H](O)[C@@H]1O.[Au+] (stereo not given in full)	3%	25µM*
c1ccc(-c2noc(CSc3nnnn3C3CCCCC3)n2)cc1	89µM*	i
CC(C)c1nnc(Sc2nc(C(F)(F)F)nc3ccccc23)n1C1CC1	-1%	i
O=C(/C=C/c1ccc(Br)cc1)c1cccc(O)c1	-8%	i
Cc1ccc(C(=O)c2cn(Cc3ccccc3F)c3cc4c(cc3c2=O)OCO4)cc1	-6%	40µM*
CCCNC(=O)c1cnn2c(C)c(Cc3c(C)cc(C)cc3C)c(C)nc12	-10%	40µM*
CCCNC(=O)CNC(=O)c1cc(=O)[nH]c2ccccc12	1%	i
O=C(c1ccc2c(Cl)c3c(nc2c1)CCCC3)N1CCN(c2cccc(Cl)c2)CC1	-14%	14µM*
CCCCCC(=C/c1ccccc1)/C=N/Nc1nc2ccccc2[nH]1	-7%	i
COC(=O)C1=C(C)NC(=O)NC1c1cn(-c2ccccc2)nc1-c1ccc(OC)c(Cl)c1 (stereo not given)	-21%	i
O=C(O)c1c(-c2ccccc2)oc2ccc(OCc3c(F)cccc3Cl)cc12	-16%	79µM*
CCn1cc2nc(SCc3cccc(C)c3)n(CCc3ccccc3)c(=O)c2n1	-23%	35µM*
Cc1nc2c(C(=O)NCc3ccccc3)cnn2c(C)c1Cc1ccc(F)cc1	-22%	?
CCc1ccc(S(=O)(=O)c2nnn3c2nc(N2CCC(C(N)=O)CC2)c2cc(Cl)ccc23)cc1	-14%	25µM*
Cc1nc2ccc(C(=O)OC(C)C(=O)NC3CCCCCC3)cc2nc1C (stereo not given)	0%	i
CNC(=O)c1nn(CN2CCN(Cc3cc(C)ccc3OC)CC2)c(=O)c2ccccc12	-1%	i
O=C(NC1CCCCCC1)c1cc(-c2ccccn2)nc2c(Cl)cccc12	13%	i
CCOC(=O)N1CCc2c(sc(NCc3cccc(F)c3)c2C(=O)Nc2ccc(OC)cc2)C1	?	i
CN(C)CCCNc1cc(N2CCN(C3CCCCC3)CC2)c2noc3c2c1C(=O)c1ccccc1-3	31%	40µM*
C=C(C)[C@@H]1CCC2(COC(C)=O)CC[C@]3(C)C(CCC4[C@@]5(C)CCC(=O)C(C)(C)C5CC[C@]43C)C12 (stereo not given in full)	-5%	i
CCCCSCCCNC(=O)C1CCN(Cc2nc(-c3cccc(Br)c3)oc2C)CC1	?	i
Brc1c(Br)c(Br)c2[nH]cnc2c1Br	-5%	i
C(#CCN1CCN(Cc2ccccc2)CC1)COCCOC(c1ccccc1)c1ccccc1	-3%	i
SMILES	UDG counter	AID inh
CCCCc1ccc(NC(=O)CC2CCCCC2)cc1	12%	i
CC(C)c1ccc(S(=O)(=O)c2nnn3c2nc(N2CCN(C)CC2)c2sccc23)cc1	19%	18µM*
CCSc1nc2sc3c(c2c(=O)n1-c1ccc(C)c(Cl)c1)CCN(C(C)=O)C3	?	i
Oc1ccc(NCc2ccc(OCc3ccccc3)cc2)cc1	-23%	2.8µM*
N#Cc1ccc(CN2CCN(Cc3nnsc3Cl)CC2)cc1	1%	i
CCC1CCc2c(sc(NC(=O)/C=C/c3ccc(C(C)(C)C)cc3)c2C#N)C1 (stereo not given)	-4%	i
Cc1ccc(-c2nc3c(c(SCC(=O)N(C)c4ccccc4)n2)Cc2c(CO)cnc(C)c2O3)cc1	3%	?
CC(C)c1ccc(/C=N/NC(=O)Cc2ccccc2)cc1	-8%	i
Cc1cccc(N2CCN(C(=O)c3c4c(nc5ccccc35)C(=O)N(C3CCCCC3)C4)CC2)c1C	0%	28µM*
CNC(=O)N/C=C(/C#N)C(=O)OC	11%	i
COc1ccc2c(c1)CCc1sc(NC(=O)c3cccc(Br)c3)nc1-2	2%	i
CSc1ccc(/C=C/C(=O)c2ccc3c(c2)NC(=O)CO3)cc1	-11%	i
CCn1cc(C(=O)OCC(=O)Nc2cccc(C(C)=O)c2)c(=O)c2ccc(C)nc21	-34%	45µM*
Cc1ccc(Cn2cc(C(=O)NCCCc3[nH]nc(N)c3C#N)c(-c3ccc(C)cc3)n2)cc1	-6%	i
Cc1ccc(N(Cc2cccs2)C(=O)COc2cccc(C)c2)cc1	1%	?
Cc1cc(=O)n(Cc2ccc(F)cc2Cl)c2c1c(C)nn2-c1ccccc1	38%	i
Fc1ccc(NCc2ccccc2F)cc1	3%	i
CC1CCN(S(=O)(=O)c2ccc(NC(=O)C3CC(=O)N(CCc4ccc(F)cc4)C3)cc2)CC1 (stereo not given)	89µM*	i
CCn1cc(S(=O)(=O)c2ccc(OC)cc2)c(=O)c2cc(F)c(N3CCCCCC3)cc21	-9%	i
CN1/C(=C/C(=O)COC(=O)c2cc3c(s2)CCC3)C(C)(C)c2ccccc21	-2%	i
COc1ccc2c(c1)Cc1sc(NC(=O)c3cccc(Br)c3)nc1-2	-19%	50µM*
CCN(CC)c1cc(C)c2cc(NC(=O)c3cccc(OC)c3)ccc2n1	-18%	79µM*
Cc1oc(-c2ccc(Cl)cc2)nc1CS(=O)CC(=O)N1CCN(c2cccc(C(F)(F)F)c2)CC1 (stereo not given)	-11%[57.5 µM]	?
COc1ccc(-c2nn(C)c3sc(C(=O)N4CCN(c5ccccc5F)CC4)cc23)cc1OC	89µM*	?
COc1cccc(-c2nn(C)c3sc(C(=O)N4CCN(c5cccc(C)c5)C(C)C4)cc23)c1 (stereo not given)	?	40µM*
SMILES	UDG counter	AID inh
CN(C)c1ccc(C(=O)NCc2ccc3c(c2)CCN3C(=O)c2ccccc2)cc1	79µM*	i
O=Cc1ccc(OCc2ccccc2Cl)cc1	-6%	i
Cc1cc2c(cc1C)-c1ccccc1C2=O	-13%	i
O=C(NN=C1CCCC1)c1ccc(CSc2cccc3cccnc23)cc1	-12%	?
CSc1ccc(C2CC(C)=NN2c2nc(-c3ccccc3)cs2)cc1 (stereo not given)	-13%	i
CCc1nn2c(=O)cc(COC(=O)c3ccc(NC(=O)C4CCCCC4)cc3)nc2s1	2%	i
Cc1nc2nc(NC(=O)c3ccc(C(C)(C)C)cc3)[nH]n2c(=O)c1Cl	5%	32µM*
COc1cc(B(O)O)ccc1Cl	6%	i
O=S(=O)(c1ccc2nc(N3CCN(c4ccccc4)CC3)ccc2c1)N1CCCC1	-9%	i
CC1CCN(c2nc3c(S(=O)(=O)c4ccccc4)nnn3c3ccc(Cl)cc23)CC1	-14%	?
CCCN(CCC)CC(O)Cn1cc(/C=C/C(=O)c2ccc(Br)cc2)c2ccccc21 (stereo not given)	-4%	i
CC(C)(C)CC(=O)Nc1cccc(C(=O)O)c1	-9%	i
CCNC(=O)N(Cc1nc(-c2ccc(C)cc2)no1)C1CCCCC1	-8%	i
Cc1ccc2c(COC(=O)CCc3ccc4c(c3)OCO4)cc(=O)oc2c1	-3%	i
Cc1ccccc1OC(=O)C(c1ccccc1)c1ccccc1	-9%	i
N#CC(C#N)=Cc1cc(-c2ccccc2)n(-c2ccccc2)c1-c1ccccc1	-2%	i
COc1ccc(C(=O)Nc2nc3c(s2)CCc2cc(OC)ccc2-3)cc1	79µM*	i
CCc1ccc(-n2c(=O)c3c(C)c(C(=O)N(C)C)sc3n(Cc3ccccc3F)c2=O)cc1	0%[57.5 µM]	i
